Source: publication PMC4336329 (PLoS ONE, 2015)
Hit rate of the full screen: of about 310,000 compounds, about 14,000 (4.5%) showed an effect of 50% or more. Effects have a minus sign here. The full list was thinned out, with strong results kept by preference.

target: human ether-à-go-go-related gene (hERG) potassium channel (human, UniProt Q12809); assay: primary screen, population patch clamp on CHO cells stably expressing hERG; higher = less effect of the substance
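Further: peak tail current of the secondary pulse compared with the same well before compound.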

Chain of human ether-à-go-go-related gene (hERG) potassium channel (Q12809 whole entry, looked up): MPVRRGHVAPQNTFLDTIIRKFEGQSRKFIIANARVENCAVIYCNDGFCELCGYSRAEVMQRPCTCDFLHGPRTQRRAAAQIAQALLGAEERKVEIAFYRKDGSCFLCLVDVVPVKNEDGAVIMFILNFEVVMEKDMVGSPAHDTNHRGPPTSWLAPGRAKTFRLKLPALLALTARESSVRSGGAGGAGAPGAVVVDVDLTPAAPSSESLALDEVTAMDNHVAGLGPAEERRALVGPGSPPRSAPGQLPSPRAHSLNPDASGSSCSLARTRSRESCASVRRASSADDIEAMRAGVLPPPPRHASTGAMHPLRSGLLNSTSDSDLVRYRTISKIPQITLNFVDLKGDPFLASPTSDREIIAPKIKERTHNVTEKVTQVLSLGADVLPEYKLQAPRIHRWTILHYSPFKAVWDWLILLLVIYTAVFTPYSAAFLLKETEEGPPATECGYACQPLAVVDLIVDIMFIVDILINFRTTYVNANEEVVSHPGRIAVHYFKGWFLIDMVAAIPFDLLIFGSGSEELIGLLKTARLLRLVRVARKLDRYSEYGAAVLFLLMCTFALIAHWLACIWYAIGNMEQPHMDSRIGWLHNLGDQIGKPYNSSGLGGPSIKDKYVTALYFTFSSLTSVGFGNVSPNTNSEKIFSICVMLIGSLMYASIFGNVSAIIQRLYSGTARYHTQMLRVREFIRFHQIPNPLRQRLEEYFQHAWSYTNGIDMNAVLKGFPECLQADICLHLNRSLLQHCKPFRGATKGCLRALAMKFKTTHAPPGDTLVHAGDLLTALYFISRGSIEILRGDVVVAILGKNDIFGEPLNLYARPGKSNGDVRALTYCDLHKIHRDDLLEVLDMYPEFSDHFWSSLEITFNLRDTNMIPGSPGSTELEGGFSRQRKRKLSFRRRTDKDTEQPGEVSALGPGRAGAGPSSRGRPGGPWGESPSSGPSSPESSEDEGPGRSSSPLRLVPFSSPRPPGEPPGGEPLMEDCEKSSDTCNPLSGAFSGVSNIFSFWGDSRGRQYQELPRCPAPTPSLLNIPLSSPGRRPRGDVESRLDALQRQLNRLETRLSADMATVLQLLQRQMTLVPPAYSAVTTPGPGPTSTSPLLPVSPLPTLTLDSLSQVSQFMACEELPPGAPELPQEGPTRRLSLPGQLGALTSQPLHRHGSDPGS

| Structure (SMILES) | hERG current change (%, negative = inhibition) at 10uM |
| --- | --- |
| COc1ccc([C@H]2CC(=O)C=C(c3ccc4c5c(cccc35)CC4)C2)cc1 | 16% |
| O=c1cc(-c2ccc(O)cc2)oc2cc(O)cc(O)c12 | -2.23% |
| CCCNC(=O)c1ccc(N2CCC3(CC2)CC(c2cccc(Br)c2)=NO3)c(NC(=O)c2c(Cl)cccc2Cl)c1 | 5.92% |
| Cc1cccc(-c2nnc(SCc3ccc(C#N)cc3)n2Cc2ccco2)c1 | -89% |
| Cc1ccccc1N=C1N=C(N)c2ccccc21 | -2.13% |
| Cc1ccc(C2CC(=O)C=C(O)C2)cc1 (centres unmarked) | 3.29% |
| CCC(=O)N1CCN(CCN=CC2=C(O)CC(c3ccc(OC)cc3)CC2=O)CC1 (centres unmarked) | 5.11% |
| C/C(=C1/SC(N2CCCC2)=NC1=O)c1ccc(Br)cc1 | -76.7% |
| CSc1nnc(CNC(=O)c2ccccc2)n1-c1cccc(C)c1 | -6.07% |
| Cc1cccc(NC(=O)c2cnn(-c3ccc(F)cc3)c2C2CCNCC2)c1C.Cl | -9.71% |
| CSc1cccc(NC(=S)N2CCC(N(C)C3CCCCCC3)CC2)c1 | -62.9% |
| CN1CCCC(CC2Oc3ccccc3Sc3ccccc32)C1.O=C(O)C(=O)O (centres unmarked) | -67% |
| CC(C)Oc1ccc(Br)cc1C(=O)N/N=C/c1c[nH]c2ccccc12 | 16.2% |
| Oc1ccc(Br)cc1CNn1cnnc1 | 13.9% |
| CC(C)CN(CCCNC(=O)CN1C(=O)COc2ccc(S(=O)(=O)N3CCOCC3)cc21)CC(C)C | 6.18% |
| O=c1[nH]c(=S)n(CCC2=CCCCC2)c(O)c1/C=N/N1CCOCC1 | -41.8% |
| Oc1ccc(N2CCN(CC(O)c3ccccc3)CC2)cc1 (centres unmarked) | 10.4% |
| O=C(CN1CCN(C(c2ccccc2)c2ccccc2)CC1)N1N=CCC1c1ccccc1 (centres unmarked) | -50.1% |
| O=C(COC(=O)c1cccc2ccccc12)NCCCc1ccccc1 | 0.562% |
| CC1CCN(c2ccc3nnc(CCC(=O)N4CCN(c5ccccc5F)CC4)n3n2)CC1 | -62.6% |
| Cc1cc(C)cc(C(=O)NCC(=O)OCC(=O)c2cc(C)n(CC(F)(F)F)c2C)c1 | 1.83% |
| CCOC(=O)C1=C(C)NC(C)=C(C(=O)OCC)C1c1cn(-c2ccccc2)nc1-c1ccco1 | -1.05% |

| Structure (SMILES) | hERG current change (%, negative = inhibition) at 10uM |
| --- | --- |
| CC(=O)c1ccc(NC(=O)COC(=O)c2ccccc2Sc2ccccc2C#N)cc1 | 18% |
| CC(C)(C)OC(=O)N[C@@H](CC(=O)OCc1ccccc1)C(=O)O | 10.9% |
| Cc1ccc(SCCNC(=O)c2ccc(CN3CCOCC3)cc2)cc1 | -32.6% |
| O=C(COc1cc(F)ccc1[N+](=O)[O-])Nc1ccc(N2CCOCC2)cc1 | 7.65% |
| COc1cccc(CNC(=O)CCC2CCCN(C(=O)CCc3c(C)noc3C)C2)c1 (centres unmarked) | -2.56% |
| Cc1ccc(OCCCCn2cnc3ccccc32)c(C)c1.O=C(O)C(=O)O | -20.5% |
| COc1ccc(-n2c(SCC(=O)OC(C)C)nnc2-c2ccccn2)cc1 | -14.4% |
| O=C(CCC1N=C2c3ccccc3N=C(SCc3ccc(Cl)cc3)N2C1=O)NCc1ccco1 (centres unmarked) | -52% |
| O=C(c1ccco1)N1CCN(C(=O)c2ccc(-c3cccc(C(F)(F)F)c3)o2)CC1 | -79.9% |
| COC(=O)c1[nH]c2cc(OC)ccc2c1NC(=O)CCN1CCCC(C)(C)C1 | -39.4% |
| O=C(CSc1nncn1-c1cccnc1)Nc1ccccc1C(F)(F)F | 4.9% |
| O=C(C1CCN(c2nc3ccc(Br)cc3s2)CC1)N1CCC2(CC1)OCCO2 | -62.3% |
| O=C(CSc1nc2c(c(C(F)(F)F)n1)CCc1ccccc1-2)NCc1ccccc1 | 6.56% |
| Cc1ccc(NC(=O)N2C(=O)C3(OCCO3)c3ccccc32)cc1 | 18.2% |
| Cc1ccc(C2CC(=O)NC(SCCC(C)C)=C2C#N)cc1 (centres unmarked) | -10.6% |
| COc1ccc(NC(=O)CN2CCC(C(N)=O)CC2)cc1 | 2.76% |
| O=S(=O)(c1ccc(F)cc1)N1CCC(c2nc3ccccc3[nH]2)CC1 | -2.46% |
| O=C(NC1CC2CCCC(C1)N2CC(=O)N1CCCc2ccccc21)C1CCCCC1 (centres unmarked) | -70.6% |
| CCc1ccc(OCCSc2nc3ccccc3n2CC(=O)O)cc1 | 3.37% |
| c1ccc(Nc2nc(NCCN3CCOCC3)nc(Nc3ccccc3)n2)cc1 | -15.2% |
| Cn1c(=O)c2c(nc(CN3CCN(c4cccc(Cl)c4)CC3)n2CCc2ccccc2)n(C)c1=O | -20.1% |
| C=CCN1CCN(C(=O)c2cc3c(s2)CCCC3)CC1 | -19.3% |

| Structure (SMILES) | hERG current change (%, negative = inhibition) at 10uM |
| --- | --- |
| C/C(=N\Nc1ncnc2sc(C)c(C)c12)c1ccccn1 | -35.5% |
| O=C(CSc1ccccn1)N1CCN(c2ccccc2)CC1 | 7.55% |
| Cc1[nH]c(C)c2c(=O)n(-c3ccccc3)ncc12 | 10.2% |
| CCOC(=O)N1CCN(S(=O)(=O)c2ccc(C(=O)N(CCN(CC)CC)c3nc4c(C)cccc4s3)cc2)CC1.Cl | -24.3% |
| CCCCCn1c(CN2CCN(CCO)CC2)nc2c1c(=O)n(C)c(=O)n2C | -17.9% |
| COc1cc(CN2CCN(CC#Cc3ccccc3)CC2CCO)cc(OC)c1 (centres unmarked) | -1.09% |
| O=C1NC(=O)C2(Cc3ccccc3N3CCCC32)C(=O)N1c1cccc(Cl)c1 (centres unmarked) | -18.1% |
| Cc1cc(C)cc(NC(=O)C2CCCN2S(=O)(=O)c2ccc3c(c2)C(C)(C)C(=O)N3C)c1 (centres unmarked) | -38.7% |
| Cc1ccccc1C(N)c1ccncc1.Cl (centres unmarked) | 2.52% |
| Cc1ccc(C(=O)N/C(=C\c2ccccc2)C(=O)NCc2ccncc2)cc1 | -71.2% |
| O=C(NC(=S)Nc1cc(Cl)ccc1N1CCOCC1)c1ccc(-c2cccc(Cl)c2)o1 | 8.91% |
| CCCCC1=CC2=CC(=O)C(C)(OC(=O)CC)C(=O)C2=CN1CCc1c[nH]c2ccccc12 (centres unmarked) | -3.97% |
| CCOC(=O)N1CCN(S(=O)(=O)c2ccc(Br)s2)CC1 | -9.22% |
| COc1ccc(N(CC(=O)Nc2ccc(C(N)=O)cc2)S(=O)(=O)c2ccc(C)c([N+](=O)[O-])c2)cc1 | 24% |
| COc1ccc(CCNC(=O)c2cc(S(=O)(=O)N(C)C)ccc2N2CCCC2)cc1 | 4.26% |
| Fc1ccc(N=c2ssnc2Cl)c(F)c1 | 22.1% |
| Cc1cccc(Nc2nn3c(=O)c4ccccc4nc3s2)c1 | 23.6% |
| CCC(=O)c1ccc(OCC(=O)NCC2COc3ccccc3O2)cc1 (centres unmarked) | -25.5% |
| CCN1/C(=C/C=C/c2sc3ccccc3[n+]2CC)Sc2ccccc21.[I-] | -73.8% |
| O=[N+]([O-])c1ccc2[nH]nc(-c3ccccc3)c2c1 | 9.26% |
| COC(=O)C1=C(c2ccc(OC(F)(F)F)cc2)C[C@@H]2CC[C@H]1N2C(=O)NCCOc1ccc(OC)cc1 | -26.3% |
| Cn1c(CNC(=O)c2ccco2)nnc1SCC(=O)Nc1ccc(Br)cc1F | -43.4% |

| Structure (SMILES) | hERG current change (%, negative = inhibition) at 10uM |
| --- | --- |
| O=C(NCCN1CCN(c2ccccc2)CC1)Nc1cccc(Cl)c1 | -55.7% |
| CC1(C)Cc2c(cnn2-c2ccc(F)cc2)C(NC(=O)c2cnccn2)C1 (centres unmarked) | -37.6% |
| O=C(OCC(=O)c1ccc[nH]1)c1ccc(Cl)nc1 | -5.61% |
| COc1cc(OC)cc(-c2c(C#Cc3ccsc3)c3cc(-c4ccc5c(c4)OCCO5)ccc3n2C)c1 | 7.37% |
| CCN(CC(=O)Nc1ccccc1OC)C(=O)c1ccc(NS(=O)(=O)c2ccc(C(C)=O)cc2)cc1 | 0.13% |
| CCOc1ccc(S(=O)(=O)N2CCCCC2)cc1NC(=O)CN1C(=O)NC(CC)(c2ccccc2)C1=O (centres unmarked) | -15% |
| CC(NC(=O)COC(=O)CNC(=O)C1CCCCC1)c1ccccc1 (centres unmarked) | -3.81% |
| O=C(NCCNc1ccccc1[N+](=O)[O-])c1ccccc1F | 4.11% |
| CCCCC1=CC2=CC(=O)C(C)(OC(=O)CC)C(=O)C2=CN1CCc1ccccn1 (centres unmarked) | -4.43% |
| Cc1ccc(C)c(OCc2cc(C(=O)N3CCN(c4cnccn4)CC3)no2)c1 | -81.7% |
| CCCCCn1c(C)c2c(OCC)cccc(=O)c2c1C | -69% |
| C=CCNc1nc(Nc2ccc([N+](=O)[O-])cc2)nc(N2CCCC2)n1 | -23.8% |
| CCN1CCN(c2ccc(S(=O)(=O)N3CCCCC3)cc2NC(=O)COc2ccc(Cl)cc2)CC1 | -15.2% |
| Cc1cc(NC(=O)CCC(=O)N(CC(=O)NC2CCCC2)c2cccc(F)c2)no1 | -3.17% |
| CN(C)C(=O)NC(O)C(Cl)Cl (centres unmarked) | -2% |
| Clc1ccc(N2CCN(Cc3ccco3)CC2)cc1 | -14.2% |
| Cc1ccn2c(C(=O)N/N=C\c3cccs3)c(C)nc2c1 | -7.56% |
| Cc1cc(OCC(=O)N2CCOCC2)c(C(C)C)cc1Cl | -4.17% |
| COc1cccc(CNC(=O)CCC2CCCN(c3cc(C)nc(N(C)C)n3)C2)c1 (centres unmarked) | -62.4% |
| O=C(Nc1ccccc1)C1CC(=O)n2ncnc2N1 (centres unmarked) | 6.48% |
